Hits are enriched below; roughly 1.6% of the tested compounds scored in any of these assays.
KCNQ2 block: rat KCNQ2 potassium channel inhibitors, primary screen, cell-based, CHO-K1, FluxOR thallium flux, B-score. hit rate 1.1% among 310,000. Potassium voltage-gated channel subfamily KQT member 2 (Rattus norvegicus), O88943. 20 min; hits give low values. AID 2156, 2009. B-score at 10 µM;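 active = fluorescence ratio B-score at most minus 3 library SDs, with starting brightness B-score within 2 library SDs, cut at about -5.5 in these data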
Target sequence (O88943 whole entry, looked up): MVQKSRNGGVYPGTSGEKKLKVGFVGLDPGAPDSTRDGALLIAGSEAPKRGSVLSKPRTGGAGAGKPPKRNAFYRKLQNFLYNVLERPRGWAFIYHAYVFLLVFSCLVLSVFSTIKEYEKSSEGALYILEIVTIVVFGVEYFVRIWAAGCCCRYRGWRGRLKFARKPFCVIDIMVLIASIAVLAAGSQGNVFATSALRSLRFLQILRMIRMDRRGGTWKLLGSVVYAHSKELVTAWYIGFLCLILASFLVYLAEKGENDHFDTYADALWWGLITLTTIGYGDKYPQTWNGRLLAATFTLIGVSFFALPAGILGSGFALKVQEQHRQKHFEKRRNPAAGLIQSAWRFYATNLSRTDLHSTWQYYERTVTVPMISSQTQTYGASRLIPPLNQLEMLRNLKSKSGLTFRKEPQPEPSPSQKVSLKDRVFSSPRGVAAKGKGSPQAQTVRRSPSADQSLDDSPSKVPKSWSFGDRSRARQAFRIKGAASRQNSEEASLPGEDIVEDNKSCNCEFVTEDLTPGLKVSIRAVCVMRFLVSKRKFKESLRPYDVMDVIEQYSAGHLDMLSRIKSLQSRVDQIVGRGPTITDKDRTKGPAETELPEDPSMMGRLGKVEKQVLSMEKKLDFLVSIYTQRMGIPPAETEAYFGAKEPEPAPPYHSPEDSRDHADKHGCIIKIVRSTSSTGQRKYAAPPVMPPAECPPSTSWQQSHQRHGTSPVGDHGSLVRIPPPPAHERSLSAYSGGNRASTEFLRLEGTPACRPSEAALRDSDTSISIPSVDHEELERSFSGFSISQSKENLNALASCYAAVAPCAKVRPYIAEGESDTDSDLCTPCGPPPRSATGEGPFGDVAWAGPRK
KCNQ2 enhance: potentiators of rat KCNQ2 potassium channel | B-score at 10 µM | Potassium voltage-gated channel subfamily KQT member 2 (Rattus norvegicus), O88943 | CHO-K1 KCNQ2, FluxOR thallium flux fluorescence; hits give high values | hit rate 0.54% among 310,000;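 active = fluorescence ratio B-score at least 3 SD of library B-scores, with initial fluorescence B-score within 3 of them, cut at about 5.3 in these data; same plate scores as AID 2156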;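 also: B-score of peak minus minimum over baseline fluorescence ratio after K+ and Tl+ stimulus; positive B-score means potentiation of KCNQ2 with more thallium influx and brighter signal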
KCNQ2 inh conf: rat KCNQ2 potassium channel inhibitors, confirmation, cell-based, thallium flux; hit rate 57% among 1,000; activity change, negative = inhibition, % at 10 µM; KCNQ2-expressing cells, inhibition; hits give low values; AID 493025, 2011; shares compounds with KCNQ2 block;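 also: 0% = vehicle wells and values are ratio percent relative to vehicle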
KCNQ1 spec: human KCNQ1 channel inhibition, counter-screen for KCNQ2 inhibitor project, cell-based, FluxOR thallium flux; shares compounds with KCNQ2 block; activity change, negative = inhibition, % at 10 µM; hit rate 15% among 1,000; AID 493026, 2011; KCNQ1-expressing cells, FluxOR thallium flux fluorescence; hits give low values;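 active = activity change at least 3 SD of negative controls below their mean in both duplicate wells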;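 also: CHO cells stably transfected with KCNQ1 and depolarized by potassium stimulus; peak minus minimum fluorescence over baseline after thallium addition; 0% = vehicle negative control and -100% = blank without thallium stimulus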
CHO parental ctr: thallium flux change in parental CHO cells, counter-screen for KCNQ2 inhibitor project | shares compounds with KCNQ2 block | hit rate 14% among 1,000 | hits give low values | AID 493029, 2011 | activity change, % at 10 µM;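 also: 0% = vehicle negative controls with stimulus buffer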
KCNQ2 inh confirm: rat KCNQ2 channel inhibitors, confirmation, cell-based, automated patch clamp, single concentration | shares compounds with KCNQ2 block | KCNQ2-expressing cells, automated patch clamp current | calls only at 10 µM | hit rate 49% among 550 | AID 588531, 2011
* = called active by the depositor; i = inactive; . = no result shown; + = active, no number. Unless noted, no rule for the calls is given here.

SMILES | KCNQ2 block | KCNQ2 enhance | KCNQ2 inh conf | KCNQ1 spec | CHO parental ctr | others
COc1ccc(NC(=O)CN(C)S(=O)(=O)c2ccc3c(c2)CC(C)N3C(C)=O)cc1OC (stereo not given) | i | 1.02 | . | . | .
CS(=O)(=O)c1ccc(C(=O)NC(Cc2ccccc2)c2ccccc2)cc1 (stereo not given) | i | . | . | . | .
N#CCCSc1ccccc1NC(=O)c1cc(=O)c2ccccc2o1 | i | 1.92 | . | . | .
COC(=O)C1C2CCC(C2)C1C(=O)OCC(=O)c1ccccc1 (stereo not given) | i | . | . | . | .
Brc1cccc(/C=N/Nc2nc(N3CCCCC3)nc(N3CCCCC3)n2)c1 | -6.89* | -6.89 | -19.0%* | i | i | KCNQ2 inh confirm=i
NC(=O)CSc1nccn1Cc1ccccc1 | i | 0.31 | . | . | .
COc1ccc(-c2cc(C(=O)N(C)Cc3ccc(F)cc3)c3ccccc3n2)cc1OC | -7.49* | -7.49 | -53.0%* | -47.5%* | -55.5%* | KCNQ2 inh confirm=+
Cc1ccc(CS(=O)Cc2ccc(C(=O)NCc3ccccc3Br)o2)cc1 (stereo not given) | i | . | . | . | .
Cc1ccc(-c2cc(C(=O)Nc3cc(C)on3)c3ccccc3n2)cc1 | i | . | . | . | .
CCc1ccc(C(=O)Nc2cc(C)on2)o1 | i | 0.08 | . | . | .
COC(=O)c1ccc(N2CCCCC2)c(N)c1 | i | . | . | . | .
CCN(CC(=O)N1CCCC1)S(=O)(=O)c1ccc(OC)cc1 | i | 0.62 | . | . | .
CCC(C)c1ccc(OCC(=O)Nc2ccc(CN3CCOCC3)cc2)cc1 (stereo not given) | i | 1.01 | . | . | .
CC(C)c1ccc2c(c1)C(N1CCNCC1)Cc1ccc(F)cc1S2 (stereo not given) | -9.69* | -9.69 | -38.5%* | -36.5%* | -31.0%* | KCNQ2 inh confirm=i
Cc1ccc(NP(=O)(Nc2ccc(C)cc2)Nc2ccc(C)cc2)cc1 | i | . | . | . | .
Cc1nn(CC(=O)NCCCN2CCCC2)c(=O)c2nn(-c3ccccc3)c(C)c12 | i | 0.48 | . | . | .
CCOc1ccc(CCNC(=O)CCc2nnc3ccc(N4CCCCC4)nn23)cc1OCC | i | . | . | . | .
CN(C(=O)COc1ccc(Cl)cc1Br)C1CCCCC1 | -7.75* | -7.75 | -30.5%* | i | i | KCNQ2 inh confirm=+
Cc1ccc(SCC(=O)Nc2ccc(N3CCN(C)CC3)c(F)c2)c(C)c1 | i | 1.03 | . | . | .
Nc1cccc2c1C(=O)N(c1ccccc1)C2=O | i | . | . | . | .
O=C(COc1ccc(F)cc1)N/N=C/c1cccc2cccnc12 | i | 0.16 | . | . | .
CC(=O)Oc1cccc(Nc2ncnc3ccccc23)c1 | i | . | . | . | .
Cc1ccc(-c2cc(C(=O)N3CCCCC3)c3ccccc3n2)cc1C | -9.31* | -9.31 | -36.5%* | i | i | KCNQ2 inh confirm=+
COc1cc2c(cc1OC)C(NNC(=O)c1ccc(Br)o1)=NC(C)(C)C2 | i | . | . | . | .
O=P(c1ccccc1)(c1ccccc1)N(c1ccccc1)c1ccccc1 | -6.83* | -6.83 | -20.0%* | i | i | KCNQ2 inh confirm=+
SMILES | KCNQ2 block | KCNQ2 enhance | KCNQ2 inh conf | KCNQ1 spec | CHO parental ctr | others
O=C(COC(=O)CCSc1ccc(Cl)cc1)NCc1ccccc1Cl | i | 0.33 | . | . | .
CCOP(=O)(OCC)C(NC(=O)Nc1ccccc1)c1ccccc1 (stereo not given) | i | . | . | . | .
O=C(CCN1CCC(c2ccccc2)C1)c1ccccc1 (stereo not given) | i | . | . | . | .
COc1cc(-c2cc(C(=O)Nc3ccc(O)cc3)c3ccccc3n2)cc(OC)c1OC | -7.67* | -7.67 | -29.5%* | i | i | KCNQ2 inh confirm=+
N#CCc1nn(-c2ccccc2)c2ncnc(N)c12 | i | 0.62 | . | . | .
OC(CCN1CCOCC1)(c1ccc(Cl)cc1)C1CCCCC1 (stereo not given) | -5.83* | -5.83 | . | . | .
C=CCn1c(SCC(=O)c2cc(C)n(C(C)COC)c2C)nc2sc(C)c(C)c2c1=O (stereo not given) | -10.8* | -10.8 | i | i | i
O=C(COC(=O)c1ccccn1)Nc1cccnc1Cl | i | . | . | . | .
CN1CCN(Cn2cc(/C=C/C(=O)c3ccccc3)c3ccccc32)CC1 | -9.18* | -9.18 | -34.0%* | i | i | KCNQ2 inh confirm=+
Cc1cc(C)c(S(=O)(=O)N2CCCCC2CCNC(=O)C(=O)NC2CC2)c(C)c1 (stereo not given) | i | . | . | . | .
O=C(NC1CCCCC1)C(c1ccccn1)N(C(=O)c1csnn1)c1ccccc1 (stereo not given) | i | 0.45 | . | . | .
CCOc1cc(CNc2ccc(Br)cc2)cc(Br)c1OCC(=O)NC(C)(C)C | -6.83* | -6.83 | -24.0%* | i | i | KCNQ2 inh confirm=i
O=C(NC1CCCCC1)c1cc(-c2cccs2)on1 | i | 0.05 | . | . | .
CCN(Cc1ccccc1)C(=O)c1ccc(N(C)S(=O)(=O)c2ccc(C)cc2)cc1 | i | . | . | . | .
CC(=O)CC1(O)C(=O)N(Cc2ccccc2)c2ccccc21 (stereo not given) | i | 0.22 | . | . | .
CC1CCN(C(=O)c2cc3nc(-c4ccccc4)cc(-c4ccccc4)n3n2)CC1 | -7.84* | -7.84 | -35.0%* | i | i | KCNQ2 inh confirm=i
Cc1cc(N/N=C/c2ccc(O)cc2)c2cccc(C)c2n1 | i | 1.1 | . | . | .
CCOC(=O)c1c(N)sc(C(=O)OC)c1C | i | 0.93 | . | . | .
CC(=O)N1CCC(C(=O)c2ccc(Cl)cc2)CC1 | i | . | . | . | .
C=CCn1c(CSCc2ccc(C)cc2)nnc1SCC(=O)NCc1ccccc1 | -8.42* | -8.42 | -22.0%* | i | i | KCNQ2 inh confirm=+
CCCCn1c(-c2cccs2)nc2oc3ccccc3c(=O)c2c1=O | i | 0.86 | . | . | .
COC(=O)[C@H](CC(C)C)NC(=O)NC1CCCc2ccccc21 (stereo not given in full) | -7.55* | -7.55 | -28.0%* | i | i | KCNQ2 inh confirm=+
NC(=O)COc1c(-c2ccc(Br)o2)oc2ccccc2c1=O | i | 1.24 | . | . | .
COc1ccccc1CNC(=O)CN1C(=O)C(C)N(c2ccc(C)cc2)C1=O (stereo not given) | -7.53* | -7.53 | i | i | i
COC(=O)c1cn(NC(=O)Cc2ccccc2OC)c(=O)c2ccccc12 | i | . | . | . | .
SMILES | KCNQ2 block | KCNQ2 enhance | KCNQ2 inh conf | KCNQ1 spec | CHO parental ctr | others
Cc1ccc(-c2cc(C(=O)Nc3cccnc3)c3ccccc3n2)o1 | -8.14* | -8.14 | i | i | i
CCOc1ccc(C(=O)NC(Cc2ccccc2)C(=O)OC)cc1 (stereo not given) | i | . | . | . | .
Cc1nn(C(C)C(=O)N2CCCCC2)c(=O)c2c1sc1ccccc12 (stereo not given) | -8.93* | -8.93 | -30.0%* | i | i | KCNQ2 inh confirm=+
Cn1c(CNC(=O)CNS(=O)(=O)c2ccc(Br)cc2)cc(=O)n(C)c1=O | i | . | . | . | .
COc1ccc(-c2cc(C(=O)N3CC(C)CC(C)C3)c3ccccc3n2)cc1 (stereo not given) | -8.7* | -8.7 | -35.0%* | i | i | KCNQ2 inh confirm=+
COc1ccc(CC(=O)NCC(=O)Nc2ccccc2Br)cc1 | i | 0.9 | . | . | .

Screens from PubChem.
